Laboratory results taken from PubChem BioAssay AID651735 (Southern Research Specialized Biocontainment Screening …, 2012).
The source made the active and inactive calls. How the calls were made is not given here.

experiment: Vero 76 cell cytotoxicity, cytotoxicity control for VEEV inhibitor project, set 8 (AID 651735); conditions: Vero 76 cells viability; series mostly up to 50 µM

Row | SMILES | outcome
1 | CN1CCN(C)C(=Nc2ccc([N+](=O)[O-])cc2C(=O)Nc2ccccc2F)C1 | inactive
2 | COc1ccc(Nc2nc(=O)c3cccnc3s2)cc1 | inactive
3 | O=c1c2cc(F)c(F)cc2nc(CN2CCNCC2)n1-c1ccccc1 | inactive
4 | CCN1CCN(Cc2nc3ccc(-c4ccccn4)cc3c(=O)n2-c2ccccc2)CC1 | inactive
5 | O=c1c2cc([N+](=O)[O-])ccc2nc(CN2CCCNC2)n1-c1ccccc1 | inactive
6 | CN(c1ccc(OCc2ccccc2)cc1)c1nc(=O)c2cccnc2s1 | inactive
7 | CN1CCN(C)C(=Nc2ccc([N+](=O)[O-])cc2C(=O)Nc2ccccc2)C1 | inactive
8 | COc1ccc(NC(=O)c2cc([N+](=O)[O-])ccc2N=C2CN(C)CCN2C)cc1 | inactive
9 | CN1CCN(C)C(=Nc2ccc(C#N)cc2C(=O)Nc2ccccc2)C1 | inactive
10 | COc1ccc(CNc2nc(=O)c3cccnc3s2)cc1 | inactive
11 | O=c1c2cc([N+](=O)[O-])ccc2nc(CN2CCCNCC2)n1-c1ccccc1 | inactive
12 | CCN1CCN(Cc2nc3ccc([N+](=O)[O-])cc3c(=O)n2-c2ccccc2F)CC1 | inactive
13 | CCN1CCN(C2c3ncccc3C(=O)N2c2ccccc2)CC1 (stereo not drawn) | inactive
